Source: PubChem BioAssay (NCATS)
Inconclusive results are not listed. Unmarked numbers belong to inactive results. Activity calls are given as the source filed them. Calls follow the shape of the dose curve; as a rule, active = well fitted cell-killing curve with a large enough effect; inconclusive = small, poorly fitted or top-dose-only effect, or effect the other way; inactive = no such curve, though single readings can be large or run the other way.

Assay: Quantitative High-Throughput drug screen in 47 multiple myeloma cell lines against the NCATS MIPE library collection: RPMI8226_ATCC cell viability assay (AID 1919871); also: nearly all actives have a fitted effect of over 30% in size
Settings: RPMI8226 myeloma viability, CellTiter-Glo ATP luminescence, 48 h; series mostly up to 45.8 µM; viability (% of control): at the top concentration
Description: PI: Beverly A. Mock Ph.D.
Laboratory of Cancer Biology and Genetics,
Center for Cancer Research, National Cancer Institute,
National Institute of Health, Bethesda, Maryland
Drug resistance and disease progression are common in multiple myeloma (MM) patients, underscoring the need for new therapeutic combinations. […] We hypothesized that effective combinations would reduce MYC expression and enhance p16 activity. […] These preclinical data identify potentially useful drug combinations for evaluation in drug-resistant MM and reveal potential mechanisms of combined drug sensitivity.
Described herein is the primary MIPE qHTS used to cherrypick compounds. Validated compounds were then further tested for potential synergistic activiy.
[1] Peat TJ, Gaikwad SM, Dubois W, Gyabaah-Kessie N, Zhang S, Gorjifard S, Phyo Z, Andres M, Hughitt VK, Simpson RM, Miller MA, Girvin AT, Taylor A, Williams D, D'Antonio N, Zhang Y, Rajagopalan A, Flietner E, Wilson K, Zhang X, Shinn P, Klumpp-Thomas C, McKnight C, Itkin Z, Chen L, Kazandijian D, Zhang J, Michalowski AM, Simmons JK, Keats J, Thomas CJ, Mock BA. Drug combinations identified by high-throughput screening promote cell cycle transition and upregulate Smad pathways in myeloma. Cancer Lett. 2023 Aug 1;568:216284. doi: 10.1016/j.canlet.2023.216284. Epub 2023 Jun 24. PMID: 37356470; PMCID: PMC10408729.
SEQUENCE No. (e.g., 1, 2, 3, etc.); […] (e.g., Cells, Incubation, Reagent, etc.); VALUE and DESCRIPTION.
1; Cells; 5 uL; white, solid bottom 1536-well Greiner assay plate.
2; Compounds; 23 nL; Kalypsis pin tool (Wako USA) equipped with a 1536-well pin head to transfer to the assay plates.
3; Incubation; 48 hours; 37C incubation.
4; Reagent;5uL; CellTiter Glo (Promega).
5; Detector; 425V; Luminescence; Viewlux PerkinElmer.
NOTES (numbers refer to Sequence numbers above)
1. The cell-based screening methods employed in this study were like those previously published. Briefly, the corresponding myeloma cell lines were screened in 1,536-well plates with 500 cells, 5-uL per well for inhibition of cell viability (assessed by measuring ATP levels with CellTiterGlo).
2. NCATS MIPE 4.0 library of approved and investigational drugs were added using the Kalypsis pin tool. Wells treated with DMSO only for 100% viability and media only for 0% viability were used as controls.
3. The assay plates were covered and incubated for 48 hours in a 37C, 5% CO2 incubator with controlled humidity.
4. After 48 hours, CellTilter-GloTM luminescent substrate mix (Promega) reagent was added to the assay plate and plates we incubated for 5 min at room temperature.
5. Signal was measured as median relative luminescence units on a ViewLux (PerkinElmer) multiplate reader.
[1] Heske CM, Davis MI, Baumgart JT, Wilson K, Gormally MV, Chen L, Zhang X, Ceribelli M, Duveau DY, Guha R, Ferrer M, Arnaldez FI, Ji J, Tran HL, Zhang Y, Mendoza A, Helman LJ, Thomas CJ. Matrix Screen Identifies Synergistic Combination of PARP Inhibitors and Nicotinamide Phosphoribosyltransferase (NAMPT) Inhibitors in Ewing Sarcoma. Clin Cancer Res. 2017 Dec 1;23(23):7301-7311. doi: 10.1158/1078-0432.CCR-17-1121. Epub 2017 Sep 12. PMID: 28899971; PMCID: PMC6636827.
Potency is read from the fitted curve at half-maximal effect.

Row | SMILES | Potency | viability (% of control)
1 | CN1CCN(c2cc(C(=O)Nc3ccc4c(c3)-c3c(c(C(N)=O)nn3-c3ccc(F)cc3)CC4)c(Cl)cn2)CC1 | 23.5 µM (active) | 
2 | CC[C@@]1(O)C(=O)OCc2c1cc1n(c2=O)Cc2cc3cc(O)ccc3nc2-1 | 8.33 µM (active) | 
3 | CC(C)c1ccc(Cn2ccc3c4c(N)nc(NC5CC5)nc4ccc32)cc1 | 14.8 µM (active) | 
4 | CC(C)c1cnn2c(NCc3ccccc3)cc(N[C@@H](CO)[C@H](O)CO)nc12 | 0.332 µM (active) | 
5 | C1Cc2[nH]nc(-c3nn[nH]n3)c2C1 |  | 109%
6 | CC(C)c1cc(-c2n[nH]c(=O)n2-c2ccc3c(ccn3C)c2)c(O)cc1O | 0.0372 µM (active) | 
7 | CC(C)Nc1cc(C(F)(F)F)cc2nc(NC(=O)c3cccnc3)nn12 |  | 119%
8 | C=C1C(=CC=C2CCCC3(C)[C@@H]([C@H](C)C=CC=CC(O)(CC)CC)CC[C@@H]23)C[C@@H](O)C[C@@H]1O (stereo not given in full) | 26.4 µM (active) | 
9 | CC[C@H]1CN2CCc3cc(OC)c(OC)cc3[C@H]2C[C@@H]1C[C@@H]1NCCc2cc(OC)c(OC)cc21 | 0.148 µM (active) | 
10 | CC(NCc1ccc2c(c1)nc(NC(=O)c1ccc(-c3cn[nH]c3)s1)n2CC(C)(C)O)C(C)(C)C (stereo not given) | 0.743 µM (active) | 
11 | CNC(=O)c1cc(Oc2ccc(NC(=O)Nc3cc(C(C)(C)C)nn3-c3ccc4ncccc4c3)c(F)c2)ccn1 | 16.6 µM (active) | 
12 | NC1(Cc2ccc(Cl)cc2)CCN(c2ncnc3[nH]ccc23)CC1 | 14.8 µM (active) | 
13 | Fc1cc(-c2cccc3ncc(-c4cnn(C5CCNCC5)c4)nc23)cc(F)c1CN1CCOCC1 | 20.9 µM (active) | 
14 | C=CC(=O)Nc1cc2c(Nc3ccc(F)c(Cl)c3)ncnc2cc1C#CC(C)(C)N1CCN(C)CC1 | 6.62 µM (active) | 
15 | c1nc2nc(Nc3ccc(N4CCOCC4)cc3)nc(NC3CCCCC3)c2[nH]1 | 11.8 µM (active) | 
16 | C=CC(=O)Nc1cc2c(Nc3ccc(F)c(Cl)c3)ncnc2cc1OCCCN1CCOCC1 | 20.9 µM (active) | 
17 | Cc1nc(N)ncc1-c1nc(N2CCOCC2)c2sc(C(C)(C)O)cc2n1 | 0.264 µM (active) | 
18 | COC(=O)C1=C(C)NC(C)=C(C(=O)OCCN2CCN(C(c3ccccc3)c3ccccc3)CC2)C1c1cccc([N+](=O)[O-])c1 (stereo not given) |  | 120%
19 | NC(=O)c1c(OCc2c(F)cc(Br)cc2F)nsc1NC(=O)NCCCCN1CCCC1 | 23.5 µM (active) | 
20 | CN(C1CCc2c(c3ccccc3n2CC(=O)O)C1)S(=O)(=O)c1ccc(F)cc1 (stereo not given) |  | 98.4%

Row | SMILES | Potency | viability (% of control)
21 | COc1cc(C)c(Sc2cnc(NC(=O)c3ccc(CNC(C)C(C)C)cc3)s2)cc1C(=O)N1CCN(C(C)=O)CC1 (stereo not given) | 14.8 µM (active) | 
22 | Cc1ccc(CN2CCNCC2)cc1NC(=O)CNc1ccc(F)c(F)c1 |  | 102%
23 | CC(C)(C)OC(=O)Nc1ccc(-c2cc(C(=O)NCCCCCCC(=O)NO)no2)cc1 | 3.32 µM (active) | 
24 | CC(C)(O)c1cc2nc(-c3cnc(N)nc3)nc(N3CCOCC3)c2s1 | 0.0469 µM (active) | 
25 | COC(=O)Nc1ccc(-c2nc(N3CCOCC3)c3cnn(C4CCN(Cc5cccnc5)CC4)c3n2)cc1 | 0.0118 µM (active) | 
26 | O=C(O)[C@H](Cc1c[nH]c2ccccc12)N1C(=O)c2ccccc2C1=O |  | 130% [at 92.2 µM]
27 | Nc1ncnc2c1c(-c1cnc3[nH]ccc3c1)nn2C1CCCC1 | 0.166 µM (active) | 
28 | COC(=O)[C@]12CCC(C)(C)C[C@@H]1[C@@H]1C(=O)C=C3[C@@]4(C)C=C(C#N)C(=O)C(C)(C)[C@@H]4CC[C@@]3(C)[C@]1(C)CC2 | 0.526 µM (active) | 
29 | COc1cccc2c(NCc3ccccc3)nc(-n3c(N)nc4ccccc43)nc12 | 8.33 µM (active) | 
30 | Cc1coc2c1C(=O)C(=O)c1c-2ccc2c1CCCC2(C)C | 2.09 µM (active) | 
31 | CC(C)c1noc(N2CCC(COc3ccc(-c4ccc(S(C)(=O)=O)cc4)nc3)CC2)n1 | 7.43 µM (active) | 
32 | Cc1cc(Nc2cc(CN3CCOCC3)c3nc(C)c(Cc4ccc(Cl)cc4F)n3n2)n[nH]1 | 2.35 µM (active) | 
33 | C=CCn1c(=O)c2cnc(Nc3ccc(N4CCN(C)CC4)cc3)nc2n1-c1cccc(C(C)(C)O)n1 | 2.35 µM (active) | 
34 | COc1cc2c(NC3CCN(C(C)C)CC3)nc(C3CCCCC3)nc2cc1OCCCN1CCCC1 | 6.62 µM (active) | 
35 | O=C(Nc1cn[nH]c1-c1nc2ccc(CN3CCOCC3)cc2[nH]1)NC1CC1 | 10.5 µM (active) | 
36 | CC(=O)OCC(=O)[C@@]1(O)[C@H](C)C[C@H]2[C@@H]3C=C(C)C4=Cc5c(cnn5-c5ccccc5)C[C@]4(C)[C@@H]3[C@@H](O)C[C@@]21C | 4.18 µM (active) | 
37 | CNC(=O)c1nn(C)c2c1C(C)(C)Cc1cnc(Nc3ccc(N4CCN(C)CC4)cc3)nc1-2 | 1.48 µM (active) | 
38 | Cc1ccc2nc(NC(=O)CSc3nc4c(c(=O)n3-c3ccccc3)SCC4)sc2c1 | 16.6 µM (active) | 
39 | O=c1c2ccccc2nc2n1CCc1c-2[nH]c2ccccc12 |  | 116%
40 | COC(=O)C[C@](O)(CCCC(C)(C)O)C(=O)O[C@@H]1C(OC)=C[C@]23CCCN2CCc2cc4c(cc2[C@H]13)OCO4 |  | 115%
